Test results taken from ChEMBL document CHEMBL2218924, “A broad activity screen in support of a chemogenomic map for kinase signalling research and drug discovery” (Biochem J, 2013).

What was measured:
[1] = biological target: Serine/threonine-protein kinase PAK 4 (Homo sapiens) (UniProt O96013); conditions: at 1 µM
[2] = biological target: Serine/threonine-protein kinase PAK 4 (Homo sapiens) (UniProt O96013); conditions: at 10 µM
[3] = biological target: Serine/threonine-protein kinase PAK 5 (Homo sapiens) (UniProt Q9P286); conditions: at 1 µM
Sequence of Serine/threonine-protein kinase PAK 5 (Homo sapiens) (Q9P286 whole entry, looked up): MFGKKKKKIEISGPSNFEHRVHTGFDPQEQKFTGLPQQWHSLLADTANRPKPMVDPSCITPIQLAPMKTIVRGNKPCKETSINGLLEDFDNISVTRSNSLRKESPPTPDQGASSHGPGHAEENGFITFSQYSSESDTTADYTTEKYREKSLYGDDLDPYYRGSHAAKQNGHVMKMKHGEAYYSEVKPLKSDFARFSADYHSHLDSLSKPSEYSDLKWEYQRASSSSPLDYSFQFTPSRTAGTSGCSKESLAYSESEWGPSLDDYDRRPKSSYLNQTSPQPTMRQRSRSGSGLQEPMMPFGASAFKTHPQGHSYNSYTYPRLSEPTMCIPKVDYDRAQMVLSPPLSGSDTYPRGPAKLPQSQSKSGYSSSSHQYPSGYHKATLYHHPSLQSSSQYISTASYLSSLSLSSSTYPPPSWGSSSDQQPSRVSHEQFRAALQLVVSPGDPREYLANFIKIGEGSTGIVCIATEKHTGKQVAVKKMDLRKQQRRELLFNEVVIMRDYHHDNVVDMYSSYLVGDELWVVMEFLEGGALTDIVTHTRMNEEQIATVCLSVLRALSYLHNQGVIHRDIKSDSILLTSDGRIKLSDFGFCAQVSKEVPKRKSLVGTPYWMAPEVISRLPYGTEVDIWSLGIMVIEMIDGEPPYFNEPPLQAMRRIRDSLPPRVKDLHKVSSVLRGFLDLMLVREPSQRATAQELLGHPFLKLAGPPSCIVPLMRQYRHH

[4] = biological target: Serine/threonine-protein kinase PAK 5 (Homo sapiens) (UniProt Q9P286); conditions: at 10 µM
[5] = biological target: Serine/threonine-protein kinase PAK 6 (Homo sapiens) (UniProt Q9NQU5); conditions: at 1 µM
Sequence of Serine/threonine-protein kinase PAK 6 (Homo sapiens) (Q9NQU5 whole entry, looked up): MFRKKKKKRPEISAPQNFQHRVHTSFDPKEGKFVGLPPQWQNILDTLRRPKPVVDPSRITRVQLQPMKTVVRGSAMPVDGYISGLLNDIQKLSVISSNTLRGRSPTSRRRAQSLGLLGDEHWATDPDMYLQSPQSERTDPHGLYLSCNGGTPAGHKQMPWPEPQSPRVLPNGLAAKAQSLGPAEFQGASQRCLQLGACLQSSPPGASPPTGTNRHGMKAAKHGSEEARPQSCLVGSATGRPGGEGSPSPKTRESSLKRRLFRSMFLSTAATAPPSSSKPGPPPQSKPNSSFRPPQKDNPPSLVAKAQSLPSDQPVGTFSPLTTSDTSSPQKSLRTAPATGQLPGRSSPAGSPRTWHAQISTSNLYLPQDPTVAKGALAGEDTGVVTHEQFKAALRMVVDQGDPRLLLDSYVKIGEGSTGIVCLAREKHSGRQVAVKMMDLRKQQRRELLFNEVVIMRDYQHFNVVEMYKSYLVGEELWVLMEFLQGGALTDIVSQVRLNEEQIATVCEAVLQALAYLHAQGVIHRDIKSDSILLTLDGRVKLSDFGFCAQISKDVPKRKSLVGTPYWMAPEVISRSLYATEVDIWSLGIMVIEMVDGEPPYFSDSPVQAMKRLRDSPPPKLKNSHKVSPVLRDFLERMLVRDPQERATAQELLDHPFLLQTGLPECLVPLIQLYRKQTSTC

[6] = biological target: Serine/threonine-protein kinase PAK 6 (Homo sapiens) (UniProt Q9NQU5); conditions: at 10 µM
[7] = biological target: Activated CDC42 kinase 1 (Homo sapiens) (UniProt Q07912); conditions: at 1 µM
Sequence of Activated CDC42 kinase 1 (Homo sapiens) (Q07912 whole entry, looked up): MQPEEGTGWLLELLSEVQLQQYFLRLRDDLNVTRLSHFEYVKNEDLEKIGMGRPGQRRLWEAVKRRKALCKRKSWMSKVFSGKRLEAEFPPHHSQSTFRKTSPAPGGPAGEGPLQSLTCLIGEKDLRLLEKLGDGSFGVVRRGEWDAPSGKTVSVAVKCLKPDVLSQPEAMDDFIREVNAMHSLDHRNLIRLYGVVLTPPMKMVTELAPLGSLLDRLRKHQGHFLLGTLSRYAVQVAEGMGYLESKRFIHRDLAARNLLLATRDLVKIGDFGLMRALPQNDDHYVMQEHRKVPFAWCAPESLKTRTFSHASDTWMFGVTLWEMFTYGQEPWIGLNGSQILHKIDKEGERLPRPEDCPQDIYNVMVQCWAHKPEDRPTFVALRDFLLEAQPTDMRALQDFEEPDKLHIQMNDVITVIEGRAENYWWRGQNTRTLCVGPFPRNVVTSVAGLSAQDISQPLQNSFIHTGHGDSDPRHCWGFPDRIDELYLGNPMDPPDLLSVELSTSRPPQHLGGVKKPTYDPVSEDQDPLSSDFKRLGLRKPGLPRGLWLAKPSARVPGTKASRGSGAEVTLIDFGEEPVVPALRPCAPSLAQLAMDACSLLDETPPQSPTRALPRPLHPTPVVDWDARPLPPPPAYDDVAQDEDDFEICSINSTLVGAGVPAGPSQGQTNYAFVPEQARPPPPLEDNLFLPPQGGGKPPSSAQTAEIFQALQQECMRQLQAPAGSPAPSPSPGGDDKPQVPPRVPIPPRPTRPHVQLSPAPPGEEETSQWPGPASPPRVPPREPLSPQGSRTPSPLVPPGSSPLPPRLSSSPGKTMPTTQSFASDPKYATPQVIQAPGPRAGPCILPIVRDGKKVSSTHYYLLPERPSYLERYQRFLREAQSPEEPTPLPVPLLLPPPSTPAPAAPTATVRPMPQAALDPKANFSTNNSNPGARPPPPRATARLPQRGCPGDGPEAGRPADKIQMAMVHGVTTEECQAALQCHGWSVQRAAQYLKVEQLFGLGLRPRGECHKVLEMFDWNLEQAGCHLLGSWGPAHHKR

[8] = biological target: Activated CDC42 kinase 1 (Homo sapiens) (UniProt Q07912); conditions: at 10 µM
[9] = biological target: ALK tyrosine kinase receptor (Homo sapiens) (UniProt Q9UM73); conditions: at 1 µM
[10] = biological target: ALK tyrosine kinase receptor (Homo sapiens) (UniProt Q9UM73); conditions: at 10 µM
[11] = biological target: T1, Activin receptor type-1B (Homo sapiens) (UniProt P36896); conditions: at 1 µM
T1 sequence (whole entry): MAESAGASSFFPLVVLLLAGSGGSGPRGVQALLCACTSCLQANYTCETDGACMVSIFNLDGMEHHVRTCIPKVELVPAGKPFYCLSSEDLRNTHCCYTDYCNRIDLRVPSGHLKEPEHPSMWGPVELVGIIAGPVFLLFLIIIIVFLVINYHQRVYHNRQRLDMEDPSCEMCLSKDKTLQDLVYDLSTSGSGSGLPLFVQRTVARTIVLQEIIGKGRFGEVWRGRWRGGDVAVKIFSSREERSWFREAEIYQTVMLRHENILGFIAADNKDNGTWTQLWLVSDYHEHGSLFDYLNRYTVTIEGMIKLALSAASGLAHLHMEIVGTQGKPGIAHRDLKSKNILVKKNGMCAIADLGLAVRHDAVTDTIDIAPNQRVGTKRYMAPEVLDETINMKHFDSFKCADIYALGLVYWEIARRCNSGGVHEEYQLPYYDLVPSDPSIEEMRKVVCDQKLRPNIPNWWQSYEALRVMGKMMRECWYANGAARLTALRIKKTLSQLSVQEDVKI

[12] = biological target: T1, Activin receptor type-1B (Homo sapiens); conditions: at 10 µM
[13] = biological target: T2, AMP-activated protein kinase (AMPK) alpha-1/beta-1/gamma-1 (Homo sapiens) (UniProt P54619+Q9Y478+Q13131); conditions: at 1 µM
T2 sequence (P54619 whole entry): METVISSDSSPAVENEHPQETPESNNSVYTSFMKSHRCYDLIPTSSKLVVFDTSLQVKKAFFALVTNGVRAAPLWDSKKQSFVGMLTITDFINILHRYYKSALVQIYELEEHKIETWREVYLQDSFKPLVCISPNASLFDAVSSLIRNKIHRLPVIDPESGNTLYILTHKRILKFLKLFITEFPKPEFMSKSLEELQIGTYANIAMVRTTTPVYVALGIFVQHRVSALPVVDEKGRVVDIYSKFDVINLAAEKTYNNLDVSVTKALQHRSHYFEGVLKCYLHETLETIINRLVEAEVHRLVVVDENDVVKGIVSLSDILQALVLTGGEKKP
T2 sequence (Q13131 whole entry partner): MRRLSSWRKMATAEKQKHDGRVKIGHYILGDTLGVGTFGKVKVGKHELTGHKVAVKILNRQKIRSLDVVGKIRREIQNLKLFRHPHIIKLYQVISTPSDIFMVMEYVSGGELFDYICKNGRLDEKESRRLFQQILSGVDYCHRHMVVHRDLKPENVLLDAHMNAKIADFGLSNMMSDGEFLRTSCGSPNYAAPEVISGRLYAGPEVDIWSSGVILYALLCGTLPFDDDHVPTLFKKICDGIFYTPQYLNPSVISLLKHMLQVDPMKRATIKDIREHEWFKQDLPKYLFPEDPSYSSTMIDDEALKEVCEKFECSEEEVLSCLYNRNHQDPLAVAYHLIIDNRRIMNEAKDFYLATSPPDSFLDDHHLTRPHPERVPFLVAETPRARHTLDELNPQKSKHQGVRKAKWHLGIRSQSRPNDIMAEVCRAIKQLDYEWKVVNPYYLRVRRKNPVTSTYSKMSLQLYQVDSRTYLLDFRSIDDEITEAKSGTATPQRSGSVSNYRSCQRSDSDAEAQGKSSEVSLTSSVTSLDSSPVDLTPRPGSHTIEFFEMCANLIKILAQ
T2 sequence (Q9Y478 2-270 partner limits assumed): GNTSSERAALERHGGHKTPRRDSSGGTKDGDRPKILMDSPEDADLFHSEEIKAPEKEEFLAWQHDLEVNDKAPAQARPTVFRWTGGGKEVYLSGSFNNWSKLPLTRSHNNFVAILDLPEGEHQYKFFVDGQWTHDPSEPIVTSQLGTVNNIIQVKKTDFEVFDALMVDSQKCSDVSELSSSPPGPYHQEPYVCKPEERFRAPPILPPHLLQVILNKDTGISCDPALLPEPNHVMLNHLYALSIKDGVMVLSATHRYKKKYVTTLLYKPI

[14] = biological target: T3, AMP-activated protein kinase, AMPK (Homo sapiens) (UniProt P54646+O43741+P54619+Q9UGJ0+Q9Y478+Q13131+Q9UGI9); conditions: at 1 µM
[15] = biological target: T3, AMP-activated protein kinase, AMPK (Homo sapiens); conditions: at 10 µM
[16] = biological target: T4, NUAK family SNF1-like kinase 1 (Homo sapiens) (UniProt O60285); conditions: at 1 µM
T4 sequence (whole entry): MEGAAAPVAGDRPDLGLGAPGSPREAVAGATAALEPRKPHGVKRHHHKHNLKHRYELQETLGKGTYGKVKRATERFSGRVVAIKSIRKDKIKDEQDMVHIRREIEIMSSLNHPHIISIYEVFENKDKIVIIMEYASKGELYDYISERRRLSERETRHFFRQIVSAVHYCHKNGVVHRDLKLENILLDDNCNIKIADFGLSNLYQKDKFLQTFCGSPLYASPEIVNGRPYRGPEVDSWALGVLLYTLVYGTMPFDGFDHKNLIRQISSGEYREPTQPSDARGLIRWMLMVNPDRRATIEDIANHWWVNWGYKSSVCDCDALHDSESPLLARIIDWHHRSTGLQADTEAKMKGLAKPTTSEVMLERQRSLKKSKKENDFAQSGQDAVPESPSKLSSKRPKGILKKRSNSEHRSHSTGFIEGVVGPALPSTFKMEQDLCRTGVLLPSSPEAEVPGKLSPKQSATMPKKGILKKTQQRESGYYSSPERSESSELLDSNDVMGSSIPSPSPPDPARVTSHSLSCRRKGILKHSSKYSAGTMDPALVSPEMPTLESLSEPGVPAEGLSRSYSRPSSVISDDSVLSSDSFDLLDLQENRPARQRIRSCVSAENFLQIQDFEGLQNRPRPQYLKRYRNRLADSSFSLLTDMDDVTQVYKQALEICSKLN

[17] = biological target: T4, NUAK family SNF1-like kinase 1 (Homo sapiens); conditions: at 10 µM
[18] = biological target: T2, AMP-activated protein kinase (AMPK) alpha-1/beta-1/gamma-1 (Homo sapiens); conditions: at 10 µM
[19] = biological target: T5, Mitogen-activated protein kinase kinase kinase 5 (Homo sapiens) (UniProt Q99683); conditions: at 1 µM
T5 sequence (whole entry): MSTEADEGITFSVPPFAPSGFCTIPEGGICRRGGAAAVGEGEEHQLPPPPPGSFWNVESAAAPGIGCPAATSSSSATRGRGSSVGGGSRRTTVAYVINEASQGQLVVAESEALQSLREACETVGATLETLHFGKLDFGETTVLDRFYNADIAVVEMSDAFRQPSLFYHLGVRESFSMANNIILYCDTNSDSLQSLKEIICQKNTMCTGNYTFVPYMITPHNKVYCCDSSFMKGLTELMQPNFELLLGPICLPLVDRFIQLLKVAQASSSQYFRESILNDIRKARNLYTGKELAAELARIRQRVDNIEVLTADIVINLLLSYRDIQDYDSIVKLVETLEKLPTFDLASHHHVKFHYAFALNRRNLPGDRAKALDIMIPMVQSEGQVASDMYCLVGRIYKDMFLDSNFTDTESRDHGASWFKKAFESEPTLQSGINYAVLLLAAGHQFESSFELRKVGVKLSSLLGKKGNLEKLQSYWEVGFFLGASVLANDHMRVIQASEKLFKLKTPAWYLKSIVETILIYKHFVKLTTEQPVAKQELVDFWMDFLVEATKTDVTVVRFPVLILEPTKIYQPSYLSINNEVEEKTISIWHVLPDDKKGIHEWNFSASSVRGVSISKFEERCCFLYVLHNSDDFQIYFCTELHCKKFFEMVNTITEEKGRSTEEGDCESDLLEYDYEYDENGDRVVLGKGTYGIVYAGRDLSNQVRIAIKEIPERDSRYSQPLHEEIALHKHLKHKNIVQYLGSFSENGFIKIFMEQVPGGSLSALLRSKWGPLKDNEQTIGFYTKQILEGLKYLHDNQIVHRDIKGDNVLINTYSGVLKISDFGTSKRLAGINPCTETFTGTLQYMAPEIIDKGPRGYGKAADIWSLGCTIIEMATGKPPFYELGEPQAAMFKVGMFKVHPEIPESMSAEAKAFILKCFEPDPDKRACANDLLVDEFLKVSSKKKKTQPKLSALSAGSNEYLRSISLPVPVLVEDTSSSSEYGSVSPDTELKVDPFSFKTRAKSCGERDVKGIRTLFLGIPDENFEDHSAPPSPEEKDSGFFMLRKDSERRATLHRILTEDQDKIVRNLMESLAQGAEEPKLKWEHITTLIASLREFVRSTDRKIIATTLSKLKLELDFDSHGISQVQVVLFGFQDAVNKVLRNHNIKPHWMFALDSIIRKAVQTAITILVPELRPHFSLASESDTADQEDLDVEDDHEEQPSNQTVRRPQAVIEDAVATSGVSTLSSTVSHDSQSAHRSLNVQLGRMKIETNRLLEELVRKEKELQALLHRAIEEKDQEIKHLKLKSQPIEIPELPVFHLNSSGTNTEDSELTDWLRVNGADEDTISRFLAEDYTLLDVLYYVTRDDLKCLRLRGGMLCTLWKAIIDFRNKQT

[20] = biological target: PAS domain-containing serine/threonine-protein kinase (Homo sapiens) (UniProt Q96RG2); conditions: at 10 µM
Sequence of PAS domain-containing serine/threonine-protein kinase (Homo sapiens) (Q96RG2 whole entry, the tested form may be a part): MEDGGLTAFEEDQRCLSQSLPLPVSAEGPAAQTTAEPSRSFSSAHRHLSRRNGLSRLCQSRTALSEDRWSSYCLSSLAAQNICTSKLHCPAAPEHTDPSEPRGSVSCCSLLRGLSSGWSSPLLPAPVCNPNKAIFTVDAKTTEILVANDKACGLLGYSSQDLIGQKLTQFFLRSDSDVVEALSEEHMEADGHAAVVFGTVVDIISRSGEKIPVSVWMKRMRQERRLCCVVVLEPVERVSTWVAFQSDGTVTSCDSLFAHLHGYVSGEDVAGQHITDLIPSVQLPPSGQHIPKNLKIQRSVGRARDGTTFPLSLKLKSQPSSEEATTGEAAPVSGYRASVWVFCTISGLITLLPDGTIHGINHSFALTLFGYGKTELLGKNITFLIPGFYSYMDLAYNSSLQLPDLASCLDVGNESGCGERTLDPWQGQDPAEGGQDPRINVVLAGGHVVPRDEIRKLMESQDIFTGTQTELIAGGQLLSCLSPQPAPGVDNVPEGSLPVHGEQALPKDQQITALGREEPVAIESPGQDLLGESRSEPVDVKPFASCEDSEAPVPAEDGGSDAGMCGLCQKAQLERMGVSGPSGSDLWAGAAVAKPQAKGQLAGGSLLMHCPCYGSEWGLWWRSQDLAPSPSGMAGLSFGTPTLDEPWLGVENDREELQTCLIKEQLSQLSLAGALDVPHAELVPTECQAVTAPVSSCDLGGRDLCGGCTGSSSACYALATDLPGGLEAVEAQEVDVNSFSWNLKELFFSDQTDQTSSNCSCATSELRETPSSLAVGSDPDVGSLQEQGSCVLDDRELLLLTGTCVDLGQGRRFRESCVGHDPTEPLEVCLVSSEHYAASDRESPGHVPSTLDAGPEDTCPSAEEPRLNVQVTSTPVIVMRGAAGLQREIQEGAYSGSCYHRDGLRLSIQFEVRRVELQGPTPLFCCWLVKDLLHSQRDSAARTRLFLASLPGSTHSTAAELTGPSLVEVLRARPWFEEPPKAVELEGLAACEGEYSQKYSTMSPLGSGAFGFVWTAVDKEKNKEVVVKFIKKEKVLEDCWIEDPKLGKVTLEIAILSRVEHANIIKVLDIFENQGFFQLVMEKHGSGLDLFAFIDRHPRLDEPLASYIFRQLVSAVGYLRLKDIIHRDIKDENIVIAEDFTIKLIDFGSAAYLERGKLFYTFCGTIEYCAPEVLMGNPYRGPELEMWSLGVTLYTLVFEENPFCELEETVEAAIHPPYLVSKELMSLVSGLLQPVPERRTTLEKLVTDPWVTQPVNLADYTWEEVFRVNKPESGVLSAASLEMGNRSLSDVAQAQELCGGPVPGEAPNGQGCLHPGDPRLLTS

SMILES	residual activity [1]	residual activity [2]	residual activity [3]	residual activity [4]	residual activity [5]	residual activity [6]	residual activity [7]	residual activity [8]	residual activity [9]	residual activity [10]	residual activity [11]	residual activity [12]	residual activity [13]	residual activity [14]	residual activity [15]	residual activity [16]	residual activity [17]	residual activity [18]	residual activity [19]	residual activity [20]
CCCCc1c(-c2ccc(OC)cc2)[nH]c2nccnc12	60%	68%	63%	64%	92%	60%	24%	5%	70%	31%	81%	39%	82%	74%	92%	15%	22%			
COc1cc2nccc(Oc3ccc(NC(=S)NC(=O)c4ccccc4C)cc3)c2cc1OC	88%	90%	83%	67%	95%	64%	24%	8%	79%	47%	126%	96%	88%			81%	74%	70%	88%	
CCN1/C(=C/C(C)=O)Sc2ccc(OC)cc21				80%			81%	64%			122%		79%					54%		
COc1ccc(CNC(=O)Nc2ncc([N+](=O)[O-])s2)cc1							77%	55%	70%	64%		109%								110%
CCOc1nc(NC(=O)Cc2cc(OC)ccc2OC)cc(N)c1C#N					100%	77%	73%	58%	81%	69%										
NC(=O)c1ccc(-c2nc(-c3ccc4c(c3)OCCO4)c(-c3ccccn3)[nH]2)cc1	99%	98%					79%	68%	74%	52%	31%	0%	90%				91%	92%	98%	
Nc1ncnc2[nH]nc(Nc3ccc(F)cc3)c12	111%		104%	97%	102%	81%	60%	17%	82%	67%	114%	77%	100%	99%	65%	98%	90%	69%		62%
Nc1nccc(-c2c(-c3ccc(F)cc3)ncn2C2CCNCC2)n1								39%				40%			70%		77%			
O=C1NC(=O)C(c2cn(CCCn3ccnc3)c3ccccc23)=C1Nc1ccccc1		75%					45%	11%	74%	65%	107%	103%	74%	73%	25%		38%	32%	82%	
COc1ccc(COc2ccc(Cc3cnc(N)nc3N)cc2OC)cc1				100%			79%	68%	74%		120%	119%			82%					
N#C/C(=C1/Nc2ccccc2S1)c1ccnc(NCCc2cccnc2)n1			84%	72%				12%	64%	18%				99%	67%	97%	82%	70%	78%	
CC(C)[C@H](CO)Nc1nc(Nc2cc(N)cc(Cl)c2)c2ncn(C(C)C)c2n1			57%	12%	26%	5%	29%	9%			122%	117%		87%	50%	44%	13%			
O=c1cc(N2CCOCC2)oc2c(-c3ccccc3)cccc12						77%	76%	58%	73%	53%										59%
CSc1nc(-c2ccc(F)cc2)c(-c2ccnc(NC(C)c3ccccc3)c2)[nH]1 (stereo not given)		92%	102%	83%	96%	81%	90%	50%	82%	56%			88%	80%	56%	101%	60%	59%	101%	64%
COc1cc2ncnc(Nc3cccc(Cl)c3)c2cc1OC			109%	84%	102%	87%	34%	6%	100%	107%	105%	101%			74%		52%	67%	103%	
N#Cc1c(NC(=O)c2cccc3ccccc23)sc2c1CCCC2					100%	66%	85%	61%	80%	91%	87%	93%	86%	98%			92%	97%	88%	96%
N#C/C(=C\c1ccc(O)c(O)c1)C(=O)NCc1ccccc1				85%			88%	62%					87%	124%	70%	100%	100%	53%		55%
